Measured values as given in PubChem BioAssay (NCATS).
Results filed as inconclusive are left out. Calls of active or inactive are those of the source. Unless noted, calls come from the whole dose curve; as a rule, active = well fitted curve in the direction sought with a large enough effect; inconclusive = small, poorly fitted or top-dose-only effect, or another doubt; inactive = no such curve, though single readings can be large; an effect the other way counts as inactive or inconclusive.

Experiments:
[1] = Validation of Assay for Modulators of Lamin A Splicing (AID 1459; active = well fitted curve in the direction sought with a large enough effect in the signal ratio; the % refers to the signal ratio;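 note: cells exposed to compound for two days before reading; 0% is about no effect; ratio rise marks activators and ratio drop marks inhibitors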)
In short: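 S3 HeLa stably expressing lamin A-EGFP splicing minigene and DsRed2, 600 cells/well in Opti-MEM with 2% FBS, treated 48 h at 37C; laser-scanning cytometry gives GFP/RFP total intensity ratio; ancitabine positive control, 0.5% DMSO vehicle.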

[2] = qHTS Assay for Lipid Storage Modulators (AID 1519; calls by dose curve; for activity change, negative = inhibition: % is set by controls: 0 for no effect and ±100 for the full control effect); details: Drosophila S3 cells, BODIPY lipid droplet/cell ratio, laser cytometry, cells loaded with oleic acid; for activity change, negative = inhibition: at 57.5 µM (top of the series)
In short: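 Cells seeded at 5,000 per well were treated with compounds over a concentration series and loaded with oleic acid (400 uM, as added). Lipid droplet fluorescence (488 nm excitation, 500-530 nm channel) was read by laser-scanning cytometry and normalized to 20 uM Triacsin C.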

[3] = target: DNA repair nuclease/redox regulator APEX1 (Homo sapiens) (UniProt P27695); assay: qHTS Validation Assay for Inhibitors of the Human Apurinic/apyrimidinic Endonuclease 1 (APE1) (AID 1705;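 note: TAMRA fluorescence gain over two minutes as APE1 cuts a quenched THF abasic duplex; % is set by controls: 0 for no effect and ±100 for the full control effect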)
In short: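 Fluorogenic double-stranded THF abasic-site substrate (5'-TAMRA/3'-BHQ-2), 50 nM final. Enzyme preincubated with compound 15 min at room temperature, then substrate added. Kinetic fluorescence (ex 525/em 598 nm) read three times at 60 s intervals; activity taken as third-minus-first read difference.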

[4] = Counterscreen for APE1 Inhibitors: Fluorescent Dye Displacement Validation Assay (AID 1707);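 note: plate controls were ThO with dsDNA and no compound for no effect and ThO without dsDNA for full effect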
In short: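 Assay buffer: Tris-HCl pH7.5 with 50mM NaCl, 2 mM MgCl2, 0.01% Tween-20. Dye 250 nM, duplex 50 nM final. Readout: decrease in ThO endpoint fluorescence, 480 nm excitation, 540 nm emission.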

[5] = qHTS for differential inhibitors of proliferation of Plasmodium falciparum line D10 (AID 1877);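 note: parasites grown with compound for 72 h before DNA staining; plate controls were vehicle wells for no effect and reference inhibitor wells for full effect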
[6] = qHTS for differential inhibitors of proliferation of Plasmodium falciparum line Dd2 (AID 1882); details: Potency: Plasmodium falciparum Dd2 proliferation inhibition;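 note: compound exposure of 72 h on infected erythrocytes; plate controls were DMSO vehicle for no effect and 0.29 µM artemisinin for full effect; nearly all actives have a fitted effect of over 65% in size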
In short: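 SYBR Green I DNA fluorescence read-out, ex 485/em 535 nm. Signals were normalized to 0.29 uM artemisinin and DMSO wells, then corrected using vehicle-only plates flanking each stack. Parasite growth ran 72 h in erythrocytes before lysis.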

[7] = target: Ferritin light chain (Equus caballus) (UniProt P02791); assay: qHTS Validation Assay for Identification of Novel General Anesthetics (AID 2323); note: % is set by controls: 0 for no effect and ±100 for the full control effect
In short: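 Horse-spleen apoferritin (10 uM) in PBS with 50% saturated 1-aminoanthracene; compounds pin-transferred, 10 min at room temperature. Fluorescence read at 380/535 nm, normalized to free 1-AMA and 1-AMA/apoferritin values; four-parameter Hill fit.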

[8] = target: ATP-dependent DNA helicase Q1 (Homo sapiens) (UniProt P46063); assay: qHTS Validation Assay for Inhibitors of RecQ-Like Dna Helicase 1 (RECQ1) (AID 2353);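 note: plate controls were DMSO vehicle for no effect and enzyme-free control for full effect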
In short: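 50 nM RECQ1T1 preincubated 15 min with compound in Tris pH 8.0 buffer with MgCl2, DTT, Tween-20 and 2.5 ug/ml poly(dI-dC); started with 200 nM TAMRA/BHQ-2 forked duplex and 2 mM ATP. Unwinding read as fluorescence (525/598 nm), two reads 2 h apart.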

[9] = Validation screen for small molecules that induce DNA re-replication in MCF 10A normal breast cells (AID 463097); note: 0% is about no effect; nearly all actives have a fitted effect of over 60% in size
In short: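 MCF 10A cells exposed to compound 48 hr at 37 C, 5% CO2, then Hoechst-stained 40 min. Laser-scanning imaging of nuclear DNA content (405 nm ex, 500-530 nm em); re-replication scored as rise in nuclei with elevated fluorescence intensity.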

[10] = Quantitative high throughput screen for delayed death inhibitors of the malarial parasite plastid, 96 hour incubation (AID 488745);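 note: luciferase-expressing P. falciparum in erythrocytes at 2% hematocrit and 0.1% parasitemia; % is set by controls: 0 for no effect and ±100 for the full control effect; nearly all actives have a fitted effect of over 70% in size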
In short: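 Growth of reporter-bearing P. falciparum in red cells is measured after 96 h with compound, covering two erythrocytic cycles. Luminescence from the integrated luciferase serves as the growth signal.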

[11] = Quantitative high throughput screen for delayed death inhibitors of the malarial parasite plastid, 48 hour incubation (AID 488752); note: % is set by controls: 0 for no effect and ±100 for the full control effect; nearly all actives have a fitted effect of over 65% in size
In short: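 One parasite generation (48 h, 37 C, 5% CO2) of luciferase-reporter P. falciparum in erythrocytes is run with test compound; decreased luminescence indicates inhibited growth.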

[12] = target: M-phase phosphoprotein 8 (Homo sapiens) (UniProt Q99549); assay: qHTS Validation Assay for Inhibitors for MPP8 Chromodomain Interactions with Methylated Histone Tails (AID 488949); note: top concentration of the series differs between compounds; % is set by controls: 0 for no effect and ±100 for the full control effect; nearly all actives have a fitted effect of over 55% in size
In short: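 MPP8 (50 nM) was pre-bound to 50 nM biotinylated H3(1-18)K9me3 peptide in PBS pH 7.4 with 0.01% Tween-20. Compounds were then added for 30 min at room temperature, and complex disruption was read by AlphaScreen with streptavidin donor and nickel-chelate acceptor beads.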

[13] = target: Transient receptor potential cation channel subfamily V member 1 (Homo sapiens) (UniProt Q8NER1); assay: HTS Assay for Compounds that Act as Enhancers of the Vanilloid Receptor 1 (AID 488979); note: 0% is about no effect
In short: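 Calcium influx kinetics via Fluo-8 (480/520 nm) in TRPV1-expressing cells, 2000/well cultured overnight at 35.5C. Compound-alone read 3 min (agonist phase), followed by EC20 capsaicin challenge for 2 min (enhancer phase).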

[14] = target: Thyrotropin receptor (Homo sapiens) (UniProt P16473); assay: qHTS Assay for Antagonists of the Thyroid Stimulating Hormone Receptor (AID 488980); note: 0% is about no effect
In short: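 TSHR-transfected HEK293 cells (2000/well) in HEPES-buffered HBSS with 70 uM RO 20-1724 were stimulated with 4 nM TSH (EC80, final) in the presence of compound. cAMP was measured by HTRF competition after lysis and 30 min at RT.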

[15] = target: Thyrotropin-releasing hormone receptor (Homo sapiens) (UniProt P34981); assay: qHTS for Small Molecule Agonists and Allosteric Enhancers of Human TRH Receptor: Validation Screen for Agonists (AID 493127;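 active = calcium activation more than 3 SD above the typical response in the agonist read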;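 note: intracellular calcium rise by fluo-8 fluorescence before TRH EC20 addition; 0% is about no effect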); details: TRH receptor agonist cell assay; at 2 µM; stronger effect = higher value
In short: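 Gq-coupled calcium mobilization in TRHR cells after compound addition, monitored kinetically with fluo-8 dye on an FDSS reader.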

[16] = target: Galactokinase (Homo sapiens) (UniProt P51570); assay: qHTS Validation Assay for Inhibitors of Human Galactokinase (GALK) (AID 493189); note: 0% is about no effect
In short: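 GALK (5 nM) with 35 uM ATP and 100 uM galactose in HEPES pH 8.0 with MgCl2, NaCl, DTT and BSA. Reaction ran 1 h at room temperature. Residual ATP read by Kinase-Glo Plus luminescence.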

[17] = target: Voltage-gated inwardly rectifying potassium channel KCNH2 (Homo sapiens) (UniProt Q12809); assay: qHTS Assay for Small Molecule Inhibitors of the Human hERG Channel Activity (AID 588834);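 note: top concentration of the series differs between compounds; % is set by controls: 0 for no effect and ±100 for the full control effect; lower thallium flux fluorescence means stronger hERG block; nearly all actives have a fitted effect of over 50% in size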
In short: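 U2OS cells BacMam-transduced with hERG, 2000 cells/well, compound ~10 min at 37 °C before stimulation buffer. FluxOR thallium flux fluorescence read kinetically on FDSS; decrease indicates block; AC50 from Hill fits.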

[18] = target: Endonuclease 4 (Escherichia coli (strain K12)) (UniProt P0A6C1); assay: Counterscreen for APE1 Inhibitors: qHTS Validation Assay for Inhibitors of Endonuclease IV (AID 1708); note: % is set by controls: 0 for no effect and ±100 for the full control effect
In short: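 Enzymatic AP-site incision assay using a double-stranded THF substrate labelled with TAMRA and BHQ-2; released fluorescence signals activity. Enzyme 2 nM, substrate 50 nM, 15 min compound preincubation.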

[19] = qHTS for differential inhibitors of proliferation of Plasmodium falciparum line 3D7 (AID 1876);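 note: parasite growth measured after three days of culture; 0% = vehicle wells and -100% = reference inhibitor wells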
[20] = qHTS for differential inhibitors of proliferation of Plasmodium falciparum line HB3 (AID 1886); details: Potency: Plasmodium falciparum HB3 proliferation inhibition;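 note: parasites grown with compound for 72 h before SYBR Green readout; plate controls were vehicle for no effect and reference inhibitor for full effect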
[21] = measured here: cell count channel max response
[22] = measured here: lipid channel max response

Sequence of Transient receptor potential cation channel subfamily V member 1 (Homo sapiens) (Q8NER1 whole entry, looked up): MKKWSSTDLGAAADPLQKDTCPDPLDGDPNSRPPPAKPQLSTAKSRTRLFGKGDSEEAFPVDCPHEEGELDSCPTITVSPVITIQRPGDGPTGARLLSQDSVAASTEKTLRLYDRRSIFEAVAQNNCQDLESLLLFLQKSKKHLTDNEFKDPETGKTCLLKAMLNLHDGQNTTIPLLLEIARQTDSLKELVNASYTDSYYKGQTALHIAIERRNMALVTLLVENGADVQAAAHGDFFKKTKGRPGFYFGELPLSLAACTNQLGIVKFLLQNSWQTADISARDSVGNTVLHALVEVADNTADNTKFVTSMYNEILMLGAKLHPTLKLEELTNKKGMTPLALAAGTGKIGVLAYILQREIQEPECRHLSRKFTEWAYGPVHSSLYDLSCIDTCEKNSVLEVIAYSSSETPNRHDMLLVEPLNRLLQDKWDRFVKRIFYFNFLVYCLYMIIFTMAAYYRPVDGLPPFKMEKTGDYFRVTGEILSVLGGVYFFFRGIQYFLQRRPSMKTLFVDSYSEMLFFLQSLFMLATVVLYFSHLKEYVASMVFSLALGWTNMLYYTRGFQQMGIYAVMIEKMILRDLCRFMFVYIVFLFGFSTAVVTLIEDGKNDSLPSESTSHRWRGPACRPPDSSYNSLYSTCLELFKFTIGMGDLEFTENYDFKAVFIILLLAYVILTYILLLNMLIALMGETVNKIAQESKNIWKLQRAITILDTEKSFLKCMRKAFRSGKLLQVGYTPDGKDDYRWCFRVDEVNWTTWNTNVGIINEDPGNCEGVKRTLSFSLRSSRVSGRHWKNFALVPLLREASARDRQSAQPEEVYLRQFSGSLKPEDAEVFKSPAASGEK
Sequence of Thyrotropin receptor (Homo sapiens) (P16473 whole entry, looked up): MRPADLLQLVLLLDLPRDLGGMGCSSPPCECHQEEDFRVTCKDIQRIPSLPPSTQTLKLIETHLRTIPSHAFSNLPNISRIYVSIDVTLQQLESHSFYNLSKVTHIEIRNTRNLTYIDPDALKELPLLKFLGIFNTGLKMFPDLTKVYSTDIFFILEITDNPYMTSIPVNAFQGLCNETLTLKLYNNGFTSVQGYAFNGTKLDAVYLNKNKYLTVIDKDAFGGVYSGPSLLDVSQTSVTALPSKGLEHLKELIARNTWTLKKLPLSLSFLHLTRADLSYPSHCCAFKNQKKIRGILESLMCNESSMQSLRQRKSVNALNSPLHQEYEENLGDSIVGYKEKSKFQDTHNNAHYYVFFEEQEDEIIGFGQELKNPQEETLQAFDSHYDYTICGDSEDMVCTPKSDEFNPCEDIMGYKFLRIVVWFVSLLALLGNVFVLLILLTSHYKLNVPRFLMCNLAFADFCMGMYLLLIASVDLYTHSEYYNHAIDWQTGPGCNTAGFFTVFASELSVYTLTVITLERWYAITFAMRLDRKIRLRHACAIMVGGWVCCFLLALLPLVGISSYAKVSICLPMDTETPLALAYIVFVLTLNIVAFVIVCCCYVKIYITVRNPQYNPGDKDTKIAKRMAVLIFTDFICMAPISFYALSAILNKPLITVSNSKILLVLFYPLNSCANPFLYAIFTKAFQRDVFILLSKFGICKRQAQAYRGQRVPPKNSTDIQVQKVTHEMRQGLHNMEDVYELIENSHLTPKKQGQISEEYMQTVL
Sequence of ATP-dependent DNA helicase Q1 (Homo sapiens) (P46063 whole entry, looked up): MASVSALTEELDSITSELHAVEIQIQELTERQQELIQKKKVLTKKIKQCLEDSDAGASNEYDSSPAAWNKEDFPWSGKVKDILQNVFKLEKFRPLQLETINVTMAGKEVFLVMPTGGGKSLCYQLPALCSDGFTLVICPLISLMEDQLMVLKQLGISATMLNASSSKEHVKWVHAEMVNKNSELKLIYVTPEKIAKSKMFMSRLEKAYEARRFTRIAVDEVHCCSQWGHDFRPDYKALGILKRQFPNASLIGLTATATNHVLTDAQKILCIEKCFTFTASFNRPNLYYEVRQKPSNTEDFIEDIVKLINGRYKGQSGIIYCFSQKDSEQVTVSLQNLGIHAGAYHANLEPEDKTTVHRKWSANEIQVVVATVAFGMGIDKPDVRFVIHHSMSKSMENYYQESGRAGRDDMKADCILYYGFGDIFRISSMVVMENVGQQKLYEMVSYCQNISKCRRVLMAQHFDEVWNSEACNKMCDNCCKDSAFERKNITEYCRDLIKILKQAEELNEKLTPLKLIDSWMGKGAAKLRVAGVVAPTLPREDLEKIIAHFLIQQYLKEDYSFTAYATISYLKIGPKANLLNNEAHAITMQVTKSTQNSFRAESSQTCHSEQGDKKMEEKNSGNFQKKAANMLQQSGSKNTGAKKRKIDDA
Sequence of Galactokinase (Homo sapiens) (P51570 whole entry, looked up): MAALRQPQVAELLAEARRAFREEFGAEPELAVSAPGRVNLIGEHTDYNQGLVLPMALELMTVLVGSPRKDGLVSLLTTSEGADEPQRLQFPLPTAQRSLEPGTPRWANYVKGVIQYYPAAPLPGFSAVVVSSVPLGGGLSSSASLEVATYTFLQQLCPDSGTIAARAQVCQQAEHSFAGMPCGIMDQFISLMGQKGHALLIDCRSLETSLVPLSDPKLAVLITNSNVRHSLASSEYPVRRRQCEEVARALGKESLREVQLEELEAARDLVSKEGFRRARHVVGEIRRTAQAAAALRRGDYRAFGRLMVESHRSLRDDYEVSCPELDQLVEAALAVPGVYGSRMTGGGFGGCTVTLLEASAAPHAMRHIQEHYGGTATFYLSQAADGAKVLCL
Sequence of M-phase phosphoprotein 8 (Homo sapiens) (Q99549 whole entry, looked up): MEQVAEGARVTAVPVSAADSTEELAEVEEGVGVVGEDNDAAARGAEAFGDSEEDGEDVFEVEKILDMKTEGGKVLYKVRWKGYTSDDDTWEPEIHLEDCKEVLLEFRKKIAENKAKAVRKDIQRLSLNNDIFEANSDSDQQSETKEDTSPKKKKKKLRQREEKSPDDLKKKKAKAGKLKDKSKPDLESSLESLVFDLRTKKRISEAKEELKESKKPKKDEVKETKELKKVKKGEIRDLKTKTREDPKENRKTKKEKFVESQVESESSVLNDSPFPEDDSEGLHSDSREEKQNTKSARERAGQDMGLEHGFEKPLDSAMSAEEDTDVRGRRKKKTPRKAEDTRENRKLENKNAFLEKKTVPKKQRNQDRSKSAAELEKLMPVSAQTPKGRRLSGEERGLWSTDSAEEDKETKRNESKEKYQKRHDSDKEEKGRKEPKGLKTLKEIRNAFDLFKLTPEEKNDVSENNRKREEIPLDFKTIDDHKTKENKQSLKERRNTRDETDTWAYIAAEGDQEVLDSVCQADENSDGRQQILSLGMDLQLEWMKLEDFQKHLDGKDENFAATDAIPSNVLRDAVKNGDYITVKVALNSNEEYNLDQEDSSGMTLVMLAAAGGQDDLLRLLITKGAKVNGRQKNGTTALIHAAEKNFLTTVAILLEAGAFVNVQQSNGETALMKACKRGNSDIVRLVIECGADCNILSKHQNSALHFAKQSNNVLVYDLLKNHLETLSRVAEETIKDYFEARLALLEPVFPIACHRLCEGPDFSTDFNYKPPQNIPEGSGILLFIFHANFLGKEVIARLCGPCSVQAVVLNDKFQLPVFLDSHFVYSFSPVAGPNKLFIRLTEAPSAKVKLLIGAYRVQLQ
Sequence of DNA repair nuclease/redox regulator APEX1 (Homo sapiens) (P27695 whole entry, looked up): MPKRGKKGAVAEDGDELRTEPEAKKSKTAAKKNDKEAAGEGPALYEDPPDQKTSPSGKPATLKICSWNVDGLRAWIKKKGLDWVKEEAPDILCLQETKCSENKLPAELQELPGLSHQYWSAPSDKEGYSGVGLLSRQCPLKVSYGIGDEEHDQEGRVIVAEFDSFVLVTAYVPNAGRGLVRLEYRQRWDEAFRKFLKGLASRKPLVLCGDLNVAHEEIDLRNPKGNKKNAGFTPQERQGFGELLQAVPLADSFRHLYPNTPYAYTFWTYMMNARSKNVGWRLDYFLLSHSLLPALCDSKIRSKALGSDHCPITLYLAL
Sequence of Thyrotropin-releasing hormone receptor (Homo sapiens) (P34981 whole entry, looked up): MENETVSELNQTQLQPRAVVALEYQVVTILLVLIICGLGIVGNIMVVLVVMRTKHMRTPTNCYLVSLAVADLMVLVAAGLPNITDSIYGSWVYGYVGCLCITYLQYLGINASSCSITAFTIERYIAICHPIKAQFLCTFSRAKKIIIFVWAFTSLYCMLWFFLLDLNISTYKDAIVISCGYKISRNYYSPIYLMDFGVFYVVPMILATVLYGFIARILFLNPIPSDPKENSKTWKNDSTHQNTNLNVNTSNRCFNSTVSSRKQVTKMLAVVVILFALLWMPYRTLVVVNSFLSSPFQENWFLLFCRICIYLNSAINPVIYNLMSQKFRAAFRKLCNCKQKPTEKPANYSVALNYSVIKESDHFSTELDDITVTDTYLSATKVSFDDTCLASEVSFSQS
Sequence of Ferritin light chain (Equus caballus) (P02791 2-175 limits assumed): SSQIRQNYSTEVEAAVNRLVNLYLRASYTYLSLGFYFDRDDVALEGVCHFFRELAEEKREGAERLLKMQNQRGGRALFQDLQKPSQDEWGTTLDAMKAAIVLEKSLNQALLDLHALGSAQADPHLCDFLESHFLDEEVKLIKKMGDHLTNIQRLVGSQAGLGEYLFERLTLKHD

CC(=O)[C@@]1(O)CC[C@H]2C3CCC4=CC(=O)CC[C@]4(C)C3CC[C@@]21C (stereo partly drawn)
-12.2%: max response [2, 21]
-12.4%: max response [2, 22]
inactive: outcome [1] | activity change, negative = inhibition [2] 1.08% | Potency [3] | Potency [4] | Potency [5] | Potency [6] | outcome [7] | Potency [8] | outcome [9] | Potency [10] | Potency [11] | Potency [12] | outcome [13] | outcome [14] | activation [15] 1.5% | outcome [16] | Potency [17]

O=C(O)CC[C@H](NC(=O)c1ccccc1C(=O)O)C(=O)O
34.2%: max response [2, 21]
inactive: outcome [1] | activity change, negative = inhibition [2] -0.627% | Potency [3] | Potency [4] | outcome [18] | Potency [19] | Potency [5] | Potency [6] | Potency [20] | outcome [7] | Potency [8] | outcome [9] | Potency [10] | Potency [11] | Potency [12] | outcome [13] | outcome [14] | activation [15] 0.188% | outcome [16] | Potency [17]
31.2%: max response [2, 22]

COc1cc(=O)n(C)c2c(OCC(O)C(C)(C)O)cccc12 (stereo not drawn)
inactive: outcome [1] | Potency [3] | Potency [4] | outcome [18] | Potency [19] | Potency [5] | Potency [6] | Potency [20] | outcome [7] | Potency [8] | outcome [9] | Potency [10] | Potency [11] | Potency [12] | outcome [13] | outcome [14] | activation [15] 0.812% | outcome [16] | Potency [17]

Nc1ncnc2c1ncn2[C@@H]1O[C@H](CO)[C@H](O)[C@H]1O
inactive: outcome [1] | Potency [3] | Potency [4] | outcome [18] | Potency [19] | Potency [5] | Potency [6] | Potency [20] | outcome [7] | Potency [8] | outcome [9] | Potency [10] | Potency [11] | Potency [12] | outcome [13] | outcome [14] | activation [15] 1.5% | outcome [16]

CNc1ncnc2c1ncn2[C@@H]1O[C@H](CO)[C@H](O)[C@H]1O
inactive: outcome [1] | Potency [3] | Potency [4] | outcome [18] | Potency [19] | Potency [5] | Potency [6] | Potency [20] | outcome [7] | Potency [8] | Potency [12] | outcome [13] | outcome [14] | activation [15] 1.06% | outcome [16] | Potency [17]

CC(N)=NCCCC(N)C(=O)O (stereo not drawn)
inactive: outcome [1] | Potency [3] | Potency [4] | outcome [18] | Potency [19] | Potency [5] | Potency [6] | Potency [20] | outcome [7] | Potency [8] | outcome [9] | Potency [10] | Potency [11] | Potency [12] | outcome [13] | outcome [14] | activation [15] 0.938% | outcome [16] | Potency [17]

CN1C(=O)CCC1c1cccnc1 (stereo not drawn)
inactive: outcome [1] | activity change, negative = inhibition [2] 10.8% | Potency [3] | Potency [4] | outcome [18] | Potency [5] | Potency [6] | Potency [20] | outcome [7] | Potency [8] | outcome [9] | Potency [11] | Potency [12] | outcome [13] | outcome [14] | activation [15] 1.19% | outcome [16]
-1.85%: max response [2, 21]
10.6%: max response [2, 22]

OC[C@H]1O[C@@H](n2cnc3c(Nc4ccccc4)ncnc32)[C@H](O)[C@H]1O
inactive: outcome [1] | Potency [3] | Potency [4] | outcome [18] | Potency [19] | Potency [5] | Potency [6] | Potency [20] | outcome [7] | Potency [8] | outcome [9] | Potency [11] | Potency [12] | outcome [13] | outcome [14] | activation [15] 0.188% | outcome [16] | Potency [17]

CN1C2CC(OC(=O)C(CO)c3ccccc3)CC1C1OC12 (stereo not drawn)
inactive: outcome [1] | Potency [3] | Potency [4] | Potency [19] | Potency [5] | Potency [6] | Potency [20] | Potency [8] | outcome [9] | Potency [10] | Potency [11] | outcome [14] | outcome [16]
